Reference: PubChem BioAssay (EPA / NIEHS)
Results filed as inconclusive are left out. Calls of active or inactive are those of the source. The calls were made as follows: active = hit-call score of the fitted dose curve at least 0.9, where 1 is the maximum; inconclusive = response in the unintended direction; inactive = score below 0.9.

Assays:
[1] = molecular target: Cellular tumor antigen p53 (Homo sapiens) (UniProt P04637); experiment: TOX21_p53_BLA_p2_ratio: Tox21 HCT-116 p53 Agonism Beta-lactamase Assay, Ratio, Phase 2 (AID 2283592)
How it was run: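 An inducible beta-lactamase reporter in HCT116 cells signals p53 pathway activation. After 16 h chemical exposure at 37C, cells load CCF4-AM substrate for 2 h at room temperature; activity is the cleaved/uncleaved emission ratio relative to DMSO.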

[2] = TOX21_p53_BLA_p3_viability: Viability Assessment in the Tox21 HCT-116 p53 Agonism Beta-lactamase Assay, Phase 3 (AID 2283593);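 also: cells exposed to compound for 16 h before reading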
How it was run: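 HCT-116 cells (4000/well) rested 5 h at 37C, then got DMSO compounds by pin tool (217-fold dilution) for 16 h at 37C, 5% CO2. After the bla read, CellTiter-Glo was added and luminescence read at 30 min, room temperature.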

[3] = molecular target: Cellular tumor antigen p53 (Homo sapiens) (UniProt P04637); experiment: TOX21_p53_BLA_p3_ratio: Tox21 HCT-116 p53 Agonism Beta-lactamase Assay, Ratio, Phase 3 (AID 2283596)
How it was run: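 HCT116 p53-bla cells (4000/well) given compound in DMSO (217-fold dilution) after 5 h, incubated 16 h at 37C. CCF4-AM substrate 2 h at room temperature; 460/530 nm emission ratio, gain fitted against DMSO.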

[4] = TOX21_p53_BLA_p4_viability: Viability Assessment in the Tox21 HCT-116 p53 Agonism Beta-lactamase Assay, Phase 4 (AID 2283597);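 also: hits lower the luminescence signal meaning cytotoxicity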
How it was run: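 Compound exposure of HCT116 cells lasts 16 h at 37C, 5% CO2, with DMSO stocks diluted 217-fold. Cellular ATP is then quantified by CellTiter-Glo luminescence after 30 min at room temperature.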

[5] = molecular target: Cellular tumor antigen p53 (Homo sapiens) (UniProt P04637); experiment: TOX21_p53_BLA_p5_ratio: Tox21 HCT-116 p53 Agonism Beta-lactamase Assay, Ratio, Phase 5 (AID 2283599)
How it was run: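 HCT-116 cells carrying a p53-inducible beta-lactamase reporter were seeded at 4000 cells/well and dosed after 5 h with compound in DMSO (217-fold dilution). After 16 h at 37C, CCF4-AM substrate was added for 2 h, and the 460/530 nm emission ratio was scored as gain-of-signal versus DMSO.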

[6] = TOX21_p53_BLA_p5_viability: Viability Assessment in the Tox21 HCT-116 p53 Agonism Beta-lactamase Assay, Phase 5 (AID 2283600)
How it was run: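 Counter-readout for cytotoxicity: ATP-dependent luminescence from CellTiter-Glo, read in the beta-lactamase wells after 30 min at RT, following a 16 h compound exposure at 37C.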

[7] = molecular target: Cellular tumor antigen p53 (Homo sapiens) (UniProt P04637); experiment: TOX21_p53_BLA_p4_ratio: Tox21 HCT-116 p53 Agonism Beta-lactamase Assay, Ratio, Phase 4 (AID 2283601)
How it was run: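 HCT116 cells carrying an inducible beta-lactamase reporter were plated at 4000 cells/well, rested 5 h, then exposed to compounds in DMSO (217-fold dilution) for 16 h at 37C. CCF4-AM substrate was loaded 2 h at room temperature; 460/530 nm emission ratio scored gain-of-signal versus DMSO.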

Measured: AC50

Cellular tumor antigen p53 (Homo sapiens), sequence (P04637 whole entry, looked up): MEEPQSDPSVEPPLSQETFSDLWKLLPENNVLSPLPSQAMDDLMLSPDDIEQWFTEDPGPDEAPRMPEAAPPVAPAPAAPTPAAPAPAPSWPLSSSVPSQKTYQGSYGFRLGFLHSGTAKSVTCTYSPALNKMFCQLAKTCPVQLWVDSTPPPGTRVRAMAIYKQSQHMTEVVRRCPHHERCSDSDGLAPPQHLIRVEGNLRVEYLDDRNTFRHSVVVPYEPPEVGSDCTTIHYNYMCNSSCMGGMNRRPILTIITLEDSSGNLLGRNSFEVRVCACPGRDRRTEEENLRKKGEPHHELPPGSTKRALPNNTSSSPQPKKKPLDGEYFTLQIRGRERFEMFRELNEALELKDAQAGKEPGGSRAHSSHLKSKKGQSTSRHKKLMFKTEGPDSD

CCCN1CCCC[C@H]1C(=O)Nc1c(C)cccc1C
inactive: all assays above

CCC[C@@H]1C[C@@H](C(=O)N[C@@H]([C@H]2O[C@H](SC)[C@H](OP(=O)(O)O)[C@@H](O)[C@H]2O)[C@H](C)Cl)N(C)C1
inactive: all assays above

CCOC(=O)c1c(N)sc2c1CCN(Cc1ccccc1)C2
inactive: all assays above

CCCOc1ccccc1-c1nc2n[nH]nc2c(=O)[nH]1
inactive: all assays above

CC1(CN2CCC(n3c(=O)[nH]c4ccccc43)CC2)OCc2ccccc2-n2cccc21 (centres undefined)
active: [4] 33.3 µM
inactive: all other assays above

O=S1(=O)c2cccc3cccc(c23)N1CCCN1CCN(c2ccc(F)cc2)CC1
active: [4] 41.2 µM
inactive: all other assays above

Cc1ccc(C(=O)C(C)CN2CCCCC2)cc1 (centres undefined)
inactive: all assays above

CC(=O)O[C@H]1C(=O)[C@@]2(C)[C@H]([C@H](OC(=O)c3ccccc3)[C@]3(O)C[C@H](OC(=O)[C@H](O)[C@@H](NC(=O)c4ccccc4)c4ccccc4)C(C)=C1C3(C)C)[C@]1(OC(C)=O)CO[C@@H]1C[C@@H]2O
inactive: [2] | [4] | [6]
active: [1] 0.179 µM | [3] 0.00826 µM | [5] 4.57 µM | [7] 0.00702 µM

CCOc1ccccc1C(N)=O
inactive: all assays above

C[C@@H]1O[C@@H]1P(=O)(O)O
inactive: all assays above

COC(=O)C1=C(C)NC(C)=C(C(=O)OCCCN2CCC(c3ccccc3)(c3ccccc3)CC2)C1c1cccc([N+](=O)[O-])c1 (centres undefined)
active: [1] 42 µM | [2] 36 µM | [3] 36.8 µM | [4] 28.8 µM | [5] 43.6 µM | [6] 37.4 µM | [7] 42.8 µM

CC(C)(C)NCC(O)c1ccc(O)c(CO)c1 (centres undefined)
inactive: all assays above
